Screening data as filed in PubChem.
NOD2-RIPK2 inh: NOD2-RIPK2 binding disruptors in cells, primary screen, fluorescence, CHO cells, BLA complementation; CCF4 ratio; Receptor-interacting serine/threonine-protein kinase 2 (Homo sapiens), O43353; inhibition, % at 4.98 µM; 360,000 tested, 0.38% active; in the data active = inhibition above about 21%
NTR1 ag: agonists of human NTR1, primary screen, imaging, U2OS cells, beta-arrestin-GFP, high content; Neurotensin receptor type 1 (Homo sapiens), P30989; NTR1-U2OS beta-arrestin-GFP spot imaging, agonist mode; activation, % at 20 µM; 330,000 tested, 0.17% active; AID 493036, 2011;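 active = activation at or above 40% of the spot to cytoplasm intensity ratio, with at least 20 cells analyzed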
Target sequence (P30989 whole entry, looked up): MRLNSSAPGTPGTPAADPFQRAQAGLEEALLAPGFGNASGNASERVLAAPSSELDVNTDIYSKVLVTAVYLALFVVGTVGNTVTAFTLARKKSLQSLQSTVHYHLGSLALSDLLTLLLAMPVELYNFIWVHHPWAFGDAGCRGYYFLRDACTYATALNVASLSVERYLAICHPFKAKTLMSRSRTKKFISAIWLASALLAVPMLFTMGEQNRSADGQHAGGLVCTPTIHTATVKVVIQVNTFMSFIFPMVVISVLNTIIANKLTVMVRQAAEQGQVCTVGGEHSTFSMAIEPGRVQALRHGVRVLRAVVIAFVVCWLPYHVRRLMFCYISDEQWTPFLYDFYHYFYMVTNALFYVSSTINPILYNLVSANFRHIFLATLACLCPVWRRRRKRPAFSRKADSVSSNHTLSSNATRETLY
TLR4 MyD88 comp: inhibitors of TLR4-MyD88 association in cells, primary screen, cell-based, HeLa CL3-4, BLA complementation, FRET ratio | Toll-like receptor 4 (Homo sapiens) + Myeloid differentiation primary response protein … | HeLa CL3-4 TLR4/MyD88 BLA complementation | inhibition, % at 8.4 µM | 200,000 tested, 0.18% active | AID 861, 2007; in the data active = inhibition above about 25%
B2AR ag: beta2AR agonists driving receptor internalization, primary screen, cell-based, FAP fluorogen, flow cytometry. Beta-2 adrenergic receptor (Homo sapiens), P07550. Am2.2-beta2AR cells. response, % (concentration not given with the values). 340,000 tested, 0.43% active. AID 504454, 2011;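 active = response above a set limit, near 3 SD of response in nonfluorescent compounds, cut at about 42% in these data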
ABHD5-PLIN5 inh: ABHD5-PLIN5 interaction inhibitors, primary screen, cell lysate, split luciferase complementation, luminescence. 360,000 tested, 0.78% active. Split G. princeps luciferase complementation, 4 h. inhibition, % at 4 µM. Perilipin-5 (Homo sapiens) + 1-acylglycerol-3-phosphate O-acyltransferase ABHD5 (Homo …;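 active = inhibition above the mean inhibition across every tested compound plus 3 SD, cut at about 22% in these data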
TLR9-MyD88 block: inhibitors of TLR9-MyD88 association in cells, primary screen, cell-based, CHO, BLA complementation, fluorescence; Toll-like receptor 9 (Homo sapiens) + Myeloid differentiation primary response protein …; 340,000 tested, 0.21% active; inhibition, % at 4.98 µM; CCF4 FRET ratio; AID 504734, 2011;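 active = inhibition above the mean over all tested compounds plus 3 SD, cut at about 21% in these data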
NOD2-RIPK2 conf: NOD2-RIPK2 binding disruptors, retest, confirmation, fluorescence, CHO cells, BLA complementation, triplicate; inhibition, % at 4.98 µM; shares compounds with NOD2-RIPK2 inh; CCF4 FRET; AID 624370, 2012; 1,200 tested, 70% active;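 active = mean inhibition across replicates above a set limit taken from the earlier primary screen, cut at about 21% in these data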
NOD2 BLA counter: hits BLA reporter in NOD2-RIPK2 inhibitor counterscreen | shares compounds with NOD2-RIPK2 inh | CHO BLA reporter, CCF4 FRET ratio | inhibition, % at 4.98 µM | 1,200 tested, 57% active | AID 624371;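 active = mean inhibition above the low-control mean inhibition plus three low-control SD, cut at about 11% in these data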
Numbers stand for hits. Compounds with a hit are over-represented: about 1.5% of the library has one in this group of screens.

What do the screens show for `CC(C)(C)NC(=O)C(c1ccccc1)n1c(-c2ccc(-c3ccccc3)cc2)nc2ccccc21` (centres undefined)?
NOD2-RIPK2 inh: inactive; ABHD5-PLIN5 inh: inactive

What do the screens show for `CCCS(=O)(=O)NC(=O)C1(C)CCN(C(=O)c2ccc(C(F)(F)F)cc2)C1` (centres undefined)?
NOD2-RIPK2 inh: inactive; ABHD5-PLIN5 inh: inactive

Results for COc1ccc(OC)c(C2C(C(=O)c3ccco3)=C(O)C(=O)N2CC2CCCO2)c1 (centres undefined) ?
NOD2-RIPK2 inh: 21.1; NTR1 ag: inactive; B2AR ag: inactive; ABHD5-PLIN5 inh: inactive; TLR9-MyD88 block: inactive; NOD2-RIPK2 conf: inactive; NOD2 BLA counter: inactive

What do the screens show for `COc1ncnc2c1oc1nc(C(C)C)c3c(c12)CC(C)(C)OC3`?
NOD2-RIPK2 inh: inactive; NTR1 ag: inactive; TLR4 MyD88 comp: inactive; B2AR ag: inactive; ABHD5-PLIN5 inh: inactive; TLR9-MyD88 block: inactive

What do the screens show for `S=C(c1ccc(-c2ccccc2Cl)o1)N1CCOCC1`?
NOD2-RIPK2 inh: 21.7; NTR1 ag: inactive; TLR4 MyD88 comp: inactive; B2AR ag: inactive; ABHD5-PLIN5 inh: inactive; TLR9-MyD88 block: inactive; NOD2-RIPK2 conf: inactive; NOD2 BLA counter: inactive

What do the screens show for `COc1ccc(NC(=O)C(c2ccccc2F)n2c(=O)c(-c3cc4ccccc4[nH]3)nc3ccccc32)cc1` (centres undefined)?
NOD2-RIPK2 inh: 50.3; ABHD5-PLIN5 inh: inactive; NOD2-RIPK2 conf: 46.6; NOD2 BLA counter: 68.5

Results for COc1ccc2[nH]cc(/C=C/C(=O)c3ccccc3)c2c1 ?
NOD2-RIPK2 inh: 27.4; NTR1 ag: inactive; B2AR ag: inactive; ABHD5-PLIN5 inh: inactive; TLR9-MyD88 block: inactive; NOD2-RIPK2 conf: 21.1; NOD2 BLA counter: 32.4

Results for COc1ccc(OC)c2sc(N(CCN(C)C)C(=O)/C=C/c3cccs3)nc12 ?
NOD2-RIPK2 inh: 21.1; NTR1 ag: inactive; B2AR ag: inactive; ABHD5-PLIN5 inh: 22.1; TLR9-MyD88 block: inactive; NOD2-RIPK2 conf: 37.5; NOD2 BLA counter: inactive

How did O=C(NCc1ccccc1)C(c1ccccc1F)n1c(=O)c(-c2cc3ccccc3[nH]2)nc2ccccc21 (centres undefined) do in these assays?
NOD2-RIPK2 inh: 53.2; ABHD5-PLIN5 inh: inactive; NOD2-RIPK2 conf: 48.1; NOD2 BLA counter: 69.7

What do the screens show for `O=C1Nc2ccccc2-n2nnnc2C1N1CCN(c2ccc(C(F)(F)F)cn2)CC1` (centres undefined)?
NOD2-RIPK2 inh: inactive; ABHD5-PLIN5 inh: inactive

What do the screens show for `Oc1sc(C=Nc2ccc(F)cc2)c2ccccc12`?
NOD2-RIPK2 inh: inactive; NTR1 ag: inactive; TLR4 MyD88 comp: inactive; B2AR ag: inactive; ABHD5-PLIN5 inh: inactive; TLR9-MyD88 block: inactive

How did Cc1ccc(-c2nnn(CC(=O)Nc3ccccc3N3CCOCC3)n2)cc1 do in these assays?
NOD2-RIPK2 inh: 21.3; NTR1 ag: inactive; TLR4 MyD88 comp: inactive; B2AR ag: inactive; ABHD5-PLIN5 inh: inactive; TLR9-MyD88 block: inactive; NOD2-RIPK2 conf: inactive; NOD2 BLA counter: inactive

Results for CC(=O)CC1N(S(=O)(=O)c2ccc(C)cc2)c2ccccc2N1S(=O)(=O)c1ccc(C)cc1 ?
NOD2-RIPK2 inh: inactive; ABHD5-PLIN5 inh: inactive

How did Cc1cccc(N2CCN(C(C(=O)NCc3ccccc3)c3ccc(C(F)(F)F)cc3)CC2)c1C (centres undefined) do in these assays?
NOD2-RIPK2 inh: inactive; ABHD5-PLIN5 inh: inactive

What do the screens show for `N#Cc1c(C(F)(F)F)cc(-c2ccco2)nc1SCc1ccncc1`?
NOD2-RIPK2 inh: 29.4; NTR1 ag: inactive; TLR4 MyD88 comp: inactive; B2AR ag: inactive; ABHD5-PLIN5 inh: inactive; TLR9-MyD88 block: inactive; NOD2-RIPK2 conf: inactive; NOD2 BLA counter: inactive

What do the screens show for `CN[C@H](C)C(=O)NC[C@H]1O[C@@H](n2cc(C)c(=O)[nH]c2=O)C[C@@H]1O`?
NOD2-RIPK2 inh: inactive; ABHD5-PLIN5 inh: inactive; TLR9-MyD88 block: inactive

Results for Nc1nc2ncccn2c1-c1ccc(F)c(F)c1 ?
NOD2-RIPK2 inh: 27.8; ABHD5-PLIN5 inh: inactive; NOD2-RIPK2 conf: inactive; NOD2 BLA counter: 19.9

What do the screens show for `COc1ccccc1Cc1c(-c2ccc(F)cc2)nc2ccc(Cl)cn12`?
NOD2-RIPK2 inh: inactive; ABHD5-PLIN5 inh: inactive

What do the screens show for `c1coc(Cn2c(SCc3nc4ccccc4[nH]3)nnc2-c2cccs2)c1`?
NOD2-RIPK2 inh: inactive; NTR1 ag: inactive; TLR4 MyD88 comp: inactive; B2AR ag: inactive; ABHD5-PLIN5 inh: inactive; TLR9-MyD88 block: inactive

What do the screens show for `O=C1OCCN1C(=O)[C@H]1[C@H](c2ccccc2)C(c2cccc(Cl)c2)=NN1c1ccccc1`?
NOD2-RIPK2 inh: 26.9; NTR1 ag: inactive; B2AR ag: inactive; ABHD5-PLIN5 inh: inactive; TLR9-MyD88 block: inactive; NOD2-RIPK2 conf: inactive; NOD2 BLA counter: 38.5

Results for CCOc1ccccc1C=NNC(=O)C(=O)NN=Cc1ccccc1OCC ?
NOD2-RIPK2 inh: 24.1; B2AR ag: inactive; ABHD5-PLIN5 inh: inactive; TLR9-MyD88 block: inactive; NOD2-RIPK2 conf: inactive; NOD2 BLA counter: inactive

Results for COc1ncnc2c1ncn2CCCN1CCN(c2ncccn2)CC1 ?
NOD2-RIPK2 inh: inactive; ABHD5-PLIN5 inh: inactive; TLR9-MyD88 block: inactive

How did CCCOc1ccc(Cl)cc1/C=C1/C(=O)ON=C1C do in these assays?
NOD2-RIPK2 inh: inactive; NTR1 ag: inactive; B2AR ag: inactive; ABHD5-PLIN5 inh: inactive; TLR9-MyD88 block: inactive

What do the screens show for `O=C(NCc1ccccc1)C(c1ccncc1)n1c(=O)c(-c2cc3ccccc3[nH]2)nc2ccccc21` (centres undefined)?
NOD2-RIPK2 inh: 54.0; ABHD5-PLIN5 inh: inactive; NOD2-RIPK2 conf: 50.6; NOD2 BLA counter: 67.1

What do the screens show for `CC[C@@H](C)[C@H](CN[C@H](CNC)[C@@H](C)O)NCCc1ccc(OC)cc1`?
NOD2-RIPK2 inh: inactive; NTR1 ag: inactive; B2AR ag: inactive; ABHD5-PLIN5 inh: inactive; TLR9-MyD88 block: inactive

How did CC(=O)c1ccc(/C=C/c2nc3ccccc3n2C)o1 do in these assays?
NOD2-RIPK2 inh: 54.2; NTR1 ag: inactive; B2AR ag: inactive; ABHD5-PLIN5 inh: inactive; NOD2-RIPK2 conf: 68.1; NOD2 BLA counter: 69.8
